Experimental data as given in PubChem BioAssay.
Activity calls are given as the source filed them.

What was measured:
[1] = test system: Human papillomavirus type 1a protein E7 (residues 44-93); assay: small molecules binding HPV E7 44-93 – biochemical, small-molecule microarray, residues 44-93, 635 nm fluorescence, primary screen (AID 1108); conditions: fluorescence 635 nm, higher = more signal;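 further: E7 fragment applied at 1 µg/mL in TBST for 1 h at 4 C; score combines spot fluorescence with its signal to noise ratio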
[2] = hepatitis C replication reporter changes, two-sided – Huh7 cells, luciferase reporter, HCV replication inhibitor project, primary screen (AID 1109); conditions: Huh7 HCV replicon luciferase reporter, 48 h; higher = more signal;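 further: huh7 hepatoma cells harbouring a luciferase neomycin HCV replicon reporter; luciferase luminescence as measure of HCV replicon replication; test concentration not given here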
[3] = biological target: Left-right determination factor 2 (Homo sapiens) (UniProt O00292); assay: small molecules binding LEFTY2 protein – biochemical, small-molecule microarray, 635 nm fluorescence scan, primary screen (AID 1110); conditions: higher = more signal
Left-right determination factor 2 (Homo sapiens), sequence (O00292 whole entry, looked up): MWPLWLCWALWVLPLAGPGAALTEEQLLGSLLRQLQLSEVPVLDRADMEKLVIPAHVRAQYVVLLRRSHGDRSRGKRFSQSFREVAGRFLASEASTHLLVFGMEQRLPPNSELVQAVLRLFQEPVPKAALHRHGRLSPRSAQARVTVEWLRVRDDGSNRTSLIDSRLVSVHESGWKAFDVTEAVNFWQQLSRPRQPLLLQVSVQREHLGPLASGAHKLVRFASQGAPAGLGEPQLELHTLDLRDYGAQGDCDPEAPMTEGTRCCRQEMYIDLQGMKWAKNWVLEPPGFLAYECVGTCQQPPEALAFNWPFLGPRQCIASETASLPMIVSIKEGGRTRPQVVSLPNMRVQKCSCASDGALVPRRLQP

[4] = biological target: Calmodulin-1 (Homo sapiens) (UniProt P0DP23); assay: small molecules binding calmodulin-1 with EGTA – biochemical, small-molecule microarray, Cy5-labelled CALM1, profiling panel (AID 1111); conditions: Cy5-CALM1 binding fluorescence, higher = more signal;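 further: labelled calmodulin applied in Tris saline Tween buffer holding calcium plus EGTA and DTT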
[5] = biological target: Calmodulin-1 (Homo sapiens) (UniProt P0DP23); assay: small molecules binding Ca-loaded calmodulin-1 – biochemical, small-molecule microarray, Cy5-labelled CALM1, plus calcium, artefact control for SMM control-protein annotation, profiling panel (AID 1112); conditions: Cy5-CALM1 binding fluorescence, higher = more signal;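 further: score merges spot fluorescence with signal to noise from triplicate slides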
[6] = probe aWnt5a binding to arrayed compounds – biochemical, biotinylated probe, 635/667 nm fluorescence, primary screen (AID 1113); conditions: small-molecule microarray, higher = more signal;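 further: score merges 667 nm fluorescence intensity with signal-to-noise per printed feature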
[7] = probe aShh binding to arrayed compounds – biochemical, biotinylated probe, 635/667 nm fluorescence, primary screen (AID 1114); conditions: small-molecule microarray, higher = more signal;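 further: probe is biotin-labelled aShh protein from a stem cell growth factor screen; measures binding of labelled protein to compounds printed on the slide; score merges feature fluorescence at 667 nm with signal-to-noise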
[8] = probe aNog binding to arrayed compounds – biochemical, biotinylated probe, 635/667 nm fluorescence, primary screen (AID 1115); conditions: small-molecule microarray, higher = more signal;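 further: probe is biotinylated aNog protein used at 0.15 µg/mL for 1 h at 4 C; z-score combines 667 nm fluorescence of each spot with its signal to noise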
[9] = biological target: Torsin-1A-interacting protein 1 (Homo sapiens) (UniProt Q5JTV8); assay: compound microarray binding of lysate hLAP1 – cell lysate, small-molecule microarray, COS7 lysate, 635/667 nm fluorescence, primary screen (AID 1116); conditions: 635 nm fluorescence, higher = more signal
Torsin-1A-interacting protein 1 (Homo sapiens), sequence (Q5JTV8 whole entry, looked up): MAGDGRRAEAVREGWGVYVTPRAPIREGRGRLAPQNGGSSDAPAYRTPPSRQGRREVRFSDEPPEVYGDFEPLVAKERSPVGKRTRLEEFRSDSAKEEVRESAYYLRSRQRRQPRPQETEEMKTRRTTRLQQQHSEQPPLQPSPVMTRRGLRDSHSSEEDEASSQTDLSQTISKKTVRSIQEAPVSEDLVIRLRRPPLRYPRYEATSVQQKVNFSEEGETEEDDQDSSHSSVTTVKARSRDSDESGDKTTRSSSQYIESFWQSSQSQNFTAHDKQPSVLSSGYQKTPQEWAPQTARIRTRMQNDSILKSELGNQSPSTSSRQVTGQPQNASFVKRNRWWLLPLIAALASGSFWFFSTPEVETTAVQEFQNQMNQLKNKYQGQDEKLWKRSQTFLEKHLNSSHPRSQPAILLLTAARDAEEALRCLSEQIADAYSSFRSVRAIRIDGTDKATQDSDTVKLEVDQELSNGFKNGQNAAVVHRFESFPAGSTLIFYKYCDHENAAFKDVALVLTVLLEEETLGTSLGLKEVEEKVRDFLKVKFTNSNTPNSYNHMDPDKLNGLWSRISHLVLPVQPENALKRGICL

[10] = biological target: Alpha-bungarotoxin (Bungarus multicinctus) (UniProt P60615); assay: compounds binding labelled alpha-BTX control protein – biochemical, small-molecule microarray, Alexa647 label, 635/667 nm fluorescence, artefact control for SMM control protein annotation, profiling panel (AID 1117); conditions: alpha-BTX-A647 binding fluorescence, higher = more signal
Alpha-bungarotoxin (Bungarus multicinctus), sequence (P60615 whole entry, looked up): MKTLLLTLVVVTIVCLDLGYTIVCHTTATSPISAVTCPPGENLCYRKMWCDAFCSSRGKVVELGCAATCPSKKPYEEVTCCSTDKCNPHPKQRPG

Albumin (Bos taurus) = Albumin (Bos taurus) (UniProt P02769); assay: compounds binding labelled BSA control protein – biochemical, small-molecule microarray, Alexa647 label, 635/667 nm fluorescence, artefact control for SMM control protein annotation, profiling panel (AID 1118); conditions: BSA-A647 binding, fluorescence 635 nm, higher = more signal;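 further: score merges 667 nm emission intensity and signal-to-noise per printed compound spot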
Albumin (Bos taurus), sequence (P02769 whole entry, looked up): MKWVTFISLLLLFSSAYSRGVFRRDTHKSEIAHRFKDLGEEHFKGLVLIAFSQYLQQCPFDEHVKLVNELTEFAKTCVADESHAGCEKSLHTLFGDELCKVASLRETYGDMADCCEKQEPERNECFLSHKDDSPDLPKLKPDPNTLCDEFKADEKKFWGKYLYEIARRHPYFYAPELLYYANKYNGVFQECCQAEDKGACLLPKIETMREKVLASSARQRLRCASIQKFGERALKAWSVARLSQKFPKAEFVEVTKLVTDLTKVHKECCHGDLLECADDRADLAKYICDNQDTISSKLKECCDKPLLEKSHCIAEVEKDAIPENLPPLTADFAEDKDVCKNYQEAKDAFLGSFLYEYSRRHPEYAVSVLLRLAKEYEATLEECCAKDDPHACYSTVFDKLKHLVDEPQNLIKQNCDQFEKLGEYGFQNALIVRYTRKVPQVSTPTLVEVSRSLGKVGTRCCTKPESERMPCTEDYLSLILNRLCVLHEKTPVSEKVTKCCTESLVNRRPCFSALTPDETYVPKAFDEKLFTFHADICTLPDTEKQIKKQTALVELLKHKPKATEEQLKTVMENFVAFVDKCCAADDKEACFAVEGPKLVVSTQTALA

[11] = probe aXIP binding to arrayed compounds – biochemical, NeuroSMM set, 635/667 nm fluorescence, primary screen (AID 1119); conditions: small-molecule microarray, higher = more signal, called active from +8 up or from −8 down;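 further: probe is the protein aXip251-270 applied at 1 µg/mL to compound-printed slides; binding of probe to printed compounds measured as 667 nm fluorescence plus signal to noise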
[12] = probe aNOTCH3 binding on compound microarray – biochemical, small-molecule microarray, 635/667 nm fluorescence, primary screen (AID 1120); conditions: higher = more signal;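 further: probe is a biotin-tagged antibody raised against NOTCH3 rather than NOTCH3 protein; score merges spot fluorescence near 667 nm with spot signal to noise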
[13] = probe aNOTCH2 binding on compound microarray – biochemical, small-molecule microarray, 635/667 nm fluorescence, primary screen (AID 1121); conditions: higher = more signal;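 further: score merges feature fluorescence read at 667 nm with its signal to noise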
[14] = biological target: Carbonic anhydrase 2 (Homo sapiens) (UniProt P00918); assay: compounds binding carbonic anhydrase 2 – biochemical, small-molecule microarray, Alexa647-labelled CAII, profiling panel (AID 1122); conditions: CAII-A647 binding fluorescence, higher = more signal
[15] = COS7 lysate on small-molecule microarray, probe aHis, 635 nm (AID 1123); conditions: COS7 cell lysate, fluorescence, higher = more signal;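 further: z-score combines 667nm fluorescence intensity with signal-to-noise per printed compound spot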
[16] = probe aLAP1 signal on lysate-treated microarray – cell lysate, small-molecule microarray, COS7 lysate, primary screen (AID 1124); conditions: probe aLAP1, fluorescence, higher = more signal;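 further: lysate comes from COS7 cells expressing LAP1 and is applied at 0.3 µg/mL; score merges spot fluorescence near 667 nm with signal-to-noise over triplicate slides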
Sam68 (KHDRBS1) = assay: compounds binding KHDRBS1 protein – biochemical, small-molecule microarray, 635 nm fluorescence, primary screen (AID 1125); conditions: higher = more signal;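 further: score merges 667 nm channel intensity with signal to noise over triplicate slides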
[17] = test system: Chordin-like protein 2 (CHRDL2); assay: compounds binding chordin-like 2 – biochemical, small-molecule microarray, 635 nm fluorescence, primary screen (AID 1126); conditions: fluorescence 635 nm, higher = more signal;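 further: printed compound slides probed with Chrdl2 protein at 4 µg/mL for 1 h at 4 C; score merges 667 nm emission intensity with signal to noise over three replicate slides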
[18] = biological target: Concanavalin-A (Canavalia ensiformis) (UniProt P02866); assay: compounds binding concanavalin A lectin – biochemical, small-molecule microarray, Alexa647 label, 635 nm, artefact control for SMM control protein annotation, primary screen (AID 1127); conditions: ConA-A647 binding fluorescence, higher = more signal;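 further: z combines 667 nm emission intensity with signal-to-noise across three replicate slides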
Concanavalin-A (Canavalia ensiformis), sequence (P02866 whole entry, looked up): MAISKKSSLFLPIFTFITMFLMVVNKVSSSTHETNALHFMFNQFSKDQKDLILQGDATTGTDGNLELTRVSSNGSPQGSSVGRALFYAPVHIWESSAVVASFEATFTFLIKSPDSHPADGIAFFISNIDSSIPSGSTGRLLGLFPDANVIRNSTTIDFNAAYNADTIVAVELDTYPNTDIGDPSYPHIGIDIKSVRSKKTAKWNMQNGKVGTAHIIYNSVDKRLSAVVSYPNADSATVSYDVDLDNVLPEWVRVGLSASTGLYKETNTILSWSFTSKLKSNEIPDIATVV

| SMILES | composite z-score [1] | z-score [2] | composite z-score [3] | composite z-score [4] | composite z-score [5] | composite z-score [6] | composite z-score [7] | composite z-score [8] | composite z-score [9] | composite z-score [10] | composite z-score (Albumin (Bos taurus)) | composite Z-score [11] | composite z-score [12] | composite z-score [13] | composite z-score [14] | composite z-score [15] | composite z-score [16] | composite z-score (Sam68 (KHDRBS1)) | composite z-score [17] | composite z-score [18] |
| --- | --- | --- | --- | --- | --- | --- | --- | --- | --- | --- | --- | --- | --- | --- | --- | --- | --- | --- | --- | --- |
| CC(CO)N1C(=O)[C@@H]2[C@H]3C(=O)OCC=C[C@H]3OC23C=CCN(c2ccc4ccccc4c2)C(=O)[C@@H]13 (stereo not given in full) | -1.55 | -0.418 | -2.64 | -0.505 | 0.0117 | -0.174 | -0.0035 | 0.474 | -1.14 | -0.674 | 0.876 | 0.0987 (inactive) | -0.381 | -0.132 | 0.324 | -0.312 | -0.139 | -0.892 | -1.66 | -0.387 |
| COc1ccc(NN2C(C(O)c3ccccc3)C=CC3C(=O)N(C4CCCCC4)C(=O)C32)cc1 (stereo not given) | 1.45 | -0.888 | 0.395 | 1.38 | -0.15 | 0.0974 | 0.13 | 0.908 | 0.644 | 1.13 | 0.74 | 0.38 (inactive) | 0.147 | -0.0047 | 0.749 | 2.67 | 0.4 | 1.32 | -0.223 | 1.12 |
| O=C1C2C=CC(C(O)C(c3ccccc3)c3ccccc3)N(Nc3ccccc3F)C2C(=O)N1c1ccccc1 (stereo not given) | 1.45 | -0.942 | 0.407 | 1.04 | 0.713 | 0.0182 | 0.108 | 0.686 | 0.855 | 0.451 | 1 | -0.173 (inactive) | 0.24 | -0.0386 | 0.612 | 2.99 | 1.02 | 1.31 | -0.0392 | 0.5 |
| COCCOC(=O)N1C(=O)[C@@]2(c3ccccc31)[C@H](C(=O)Nc1nc3ccccc3s1)[C@H]1C(=O)O[C@H](c3ccccc3)[C@H](c3ccccc3)N1[C@@H]2c1ccccc1OCCO | 1.41 | -1.83 | 0.146 | 1.51 | 0.476 | -0.0685 | -0.225 | 0.36 | 0.429 | 1.72 | 0.0171 | 0.0308 (inactive) | 0.291 | -0.0684 | 0.526 | 1.54 | 1.63 | 1.3 | 0.145 | 1.08 |
| CC(C)C[C@@H]1NC(=O)[C@@H]2C[C@H](C(=O)NCCCCCNC(=O)CS)[C@H](c3ccc(O)cc3)N2C1=O | 1.37 | 2.04 | 0.104 | 1.18 | 0.194 | -0.12 | 0.0637 | -0.12 | 0.097 | 0.136 | -0.0368 | -0.442 (inactive) | -0.101 | -0.104 | 0.36 | 2.1 | -0.646 | 0.92 | 0.652 | 0.374 |
| C=CC[C@]1(C(=O)NCC(O)CO)N=C(c2ccc(OCCCO)cc2)O[C@H]1c1ccccc1CN=[N+]=[N-] (stereo not given in full) | 0.551 | -1.06 | -0.696 | 1.34 | 0.262 | 0.0181 | -0.0146 | -0.516 | 3.34 | 0.138 | 0.0838 | 0.58 (inactive) | -0.0362 | -0.0357 | 0.522 | 3.12 | 0.988 | 0.605 | -1.33 | 0.148 |
| C[C@]1(C(=O)NC2CC2)c2ccccc2C(=O)N(Cc2cc(F)cc(C(F)(F)F)c2)[C@H]1c1ccc(CO)cc1 | 1.49 | -0.782 | -1.59 | -0.448 | 0.0045 | -0.187 | -0.469 | -0.658 | -0.65 | -0.442 | -0.1 | 0.004 (inactive) | -0.368 | -0.164 | 0.759 | 2.23 | 0.522 | -0.0456 | -1.61 | -0.0372 |
| CN1C(=O)C2C=CC(C(O)c3ccc(I)cc3)N(N(c3ccccc3)c3ccccc3)C2C1=O (stereo not given) | -0.802 | -1.55 | -0.953 | 0.95 | -0.0638 | -0.0735 | 0.0469 | 0.878 | -0.119 | 0.98 | 0.626 | 0.263 (inactive) | -0.0328 | 0.0129 | 0.243 | 0.307 | 0.249 | -0.397 | 0.0635 | 0.326 |
| O=C1OC[C@@H](c2ccccc2)n2cc(/C=C/c3ccccc3)cc21 | 0.06 | -0.18 | -0.623 | -0.638 | -1.27 | -0.197 | -0.0709 | -0.367 | -0.948 | 0.45 | -0.456 | 0.597 (inactive) | -0.189 | -0.149 | 0.43 | 0.163 | -0.475 | -1.14 | -0.701 | 0.51 |
| C=C(C)C1CN([C@H](CO)c2ccccc2)C(=O)/C1=C\c1ccccc1 (stereo not given in full) | -0.165 | -1.56 | 0.241 | -0.565 | -0.754 | -0.144 | -0.289 | 0.172 | 0.189 | -0.173 | 0.252 | -0.137 (inactive) | -0.0647 | -0.0741 | 0.158 | -0.574 | 0.027 | 0.168 | 0.467 | 0.0006 |
| CCOC(=O)C1=C[C@@H](C(C)(C)C)N(S(=O)(=O)c2ccc(C)cc2)[C@H]1c1ccc(OC)cc1 | 1.34 | -2.36 | 0.535 | 1.49 | 0.577 | 0.0279 | 0.216 | -0.397 | 1.97 | 1.14 | 0.847 | -0.244 (inactive) | 0.116 | -0.0956 | 0.392 | 1.8 | 0.315 | 1.3 | 0.209 | 1.14 |
| CS(=O)(=O)CCOC(=O)C1=CC(CCCO)=CC(C2CC2)N(Cc2sc3ccccc3c2Cl)C=C1C(=O)OCCS(C)(=O)=O (stereo not given) | 0.632 | -2.01 | 0.191 | 1.18 | 0.811 | 0.0324 | 0.214 | 0.614 | -0.643 | 0.904 | 1.01 | -0.0349 (inactive) | 0.398 | 0.0706 | 0.666 | 2.34 | 0.549 | 1.07 | -0.225 | 0.648 |
| O=C(NCC(F)(F)F)[C@@H]1c2ccccc2C(=O)N(Cc2cc(C(F)(F)F)cc(C(F)(F)F)c2)[C@H]1c1ccc(CO)cc1 | 0.236 | -1.04 | -0.244 | -0.0722 | 0.122 | 0.0377 | -0.0035 | -0.103 | 0.653 | 0.0956 | 0.195 | -0.368 (inactive) | -0.154 | -0.0984 | 0.207 | 0.729 | 0.158 | 0.178 | 0.0632 | 0.209 |
| C=C(C(=O)CC[C@@H](OC(=O)c1ccccc1-c1ccccc1C(=O)O)c1ccc(OCCO)cc1)C(C)C | 1.33 | -2.58 | 0.63 | 0.653 | -0.698 | 0.0162 | 0.108 | -0.095 | 1.3 | 0.478 | 0.0832 | -0.32 (inactive) | 0.169 | -0.0876 | 0.801 | 0.393 | -0.0004 | 0.929 | 0.639 | 0.94 |
| O=C(O)C1=CC[C@H]2C(=O)N(c3ccccc3)C(=O)[C@@H]12 | 1.37 | 0.49 | 0.412 | 0.661 | -0.388 | 0.155 | 0.369 | 0.883 | 0.769 | 0.955 | 0.342 | 0.277 (inactive) | 0.21 | -0.0216 | 0.425 | 1.33 | 0.453 | 1.31 | -0.0125 | 1.02 |
| COCCOC(=O)N1C(=O)[C@@]2(c3cc(C#CCC(C(=O)OC)C(=O)OC)ccc31)[C@H](c1ccc(O)cc1)N1[C@H](c3ccccc3)[C@H](c3ccccc3)OC(=O)[C@H]1[C@@H]2C(=O)N1CCc2cc(OC)c(OC)cc2C1 | 0.438 | -0.284 | 1.04 | 0.505 | 0.781 | 0.0215 | 0.0898 | -0.366 | 1.54 | 1.36 | -0.0894 | -0.262 (inactive) | 0.147 | -0.0166 | 0.378 | 1.12 | 0.761 | 1.29 | 0.242 | 0.903 |
